Measurements: PubChem BioAssay (NCATS)
Inconclusive results are not listed. A call without a number means that no potency is given here. Active and inactive are the calls of the source. Calls follow the shape of the dose curve; as a rule, active = well fitted curve in the direction sought with a large enough effect; inconclusive = small, poorly fitted or top-dose-only effect, or another doubt; inactive = no such curve, though single readings can be large; an effect the other way counts as inactive or inconclusive.

Molecular target: Rap guanine nucleotide exchange factor 3 (Homo sapiens) (UniProt O95398)
Sequence (O95398 whole entry, looked up): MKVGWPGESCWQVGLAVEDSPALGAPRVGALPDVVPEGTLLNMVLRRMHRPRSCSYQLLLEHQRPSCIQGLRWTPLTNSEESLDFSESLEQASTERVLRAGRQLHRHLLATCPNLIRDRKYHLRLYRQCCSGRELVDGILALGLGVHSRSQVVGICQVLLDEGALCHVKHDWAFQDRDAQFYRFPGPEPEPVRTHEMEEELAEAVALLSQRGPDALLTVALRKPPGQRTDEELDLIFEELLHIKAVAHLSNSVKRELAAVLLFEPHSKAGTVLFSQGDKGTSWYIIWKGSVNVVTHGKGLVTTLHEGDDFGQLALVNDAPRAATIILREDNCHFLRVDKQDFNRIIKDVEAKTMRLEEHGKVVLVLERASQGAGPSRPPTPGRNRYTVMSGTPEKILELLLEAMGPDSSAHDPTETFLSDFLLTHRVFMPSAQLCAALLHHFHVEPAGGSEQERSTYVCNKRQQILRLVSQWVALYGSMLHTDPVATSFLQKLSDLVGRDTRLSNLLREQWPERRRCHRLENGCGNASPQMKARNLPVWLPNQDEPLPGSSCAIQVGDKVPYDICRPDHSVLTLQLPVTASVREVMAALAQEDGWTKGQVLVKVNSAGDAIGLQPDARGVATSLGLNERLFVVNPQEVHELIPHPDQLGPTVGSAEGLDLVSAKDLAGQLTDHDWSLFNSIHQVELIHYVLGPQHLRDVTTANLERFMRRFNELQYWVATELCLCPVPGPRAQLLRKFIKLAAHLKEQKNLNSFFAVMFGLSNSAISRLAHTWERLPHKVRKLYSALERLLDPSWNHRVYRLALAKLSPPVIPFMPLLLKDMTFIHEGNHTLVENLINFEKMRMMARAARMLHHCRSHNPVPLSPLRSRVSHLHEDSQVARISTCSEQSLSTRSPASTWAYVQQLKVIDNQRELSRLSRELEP
Experiment: Counterscreen qHTS for antagonist of cAMP-regulated guanine nucleotide exchange factor 3 (EPAC1) (AID 1645888);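 also: fluorescence loss as bound BODIPY-GDP is released from Rap1B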
Conditions: Rap1B-BODIPY-GDP nucleotide exchange, fluorescence; series mostly up to 154 µM
In short: (§1)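 Rap1B-BODIPY-GDP 250 nM + GDP 50 uM; cpds 7-pt, final 9.74 nM–152 uM (activator mode) or from 7.32 nM upwards (inhibitor mode); RT; FI 480/540 nm at 5 and 30 min, then ± cAMP, reread.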

SMILES | Potency | activity change, negative = inhibition
Cc1[nH]c2ccccc2c1C(c1ccccc1)c1ccc(Cl)s1 (stereo unspecified) | inactive | –
COc1ccc2oc(C)c(C(=O)c3ccccc3)c2c1 | – | 1.7% [at 30.8 µM] (inactive)
COc1ccc(N=Cc2c(O)n(-c3cccc(C)n3)c(=O)c3ccccc23)c(OC)c1 | – | 31% [at 30.8 µM] (inactive)
O=C(Cn1c(=O)n(-c2ccccc2)c(=O)c2c3c(sc21)CCC3)c1ccc(Br)cc1 | inactive | –
CCc1cccc(CC)c1N1C(=O)C2=C(SCCCS2)C1=O | inactive | –
COc1ccc(Cl)cc1NC(=O)CN(C)C(C)C(=O)NC(=O)NC1CCCCC1 (stereo unspecified) | inactive | –
CCN(CC)c1ccc2cc(-c3nc(-c4ccccc4)no3)c(=O)oc2c1 | inactive | –
Cc1ccccc1-n1c(O)c(/C=C/C=Nc2ccccc2)c(=O)[nH]c1=O | inactive | –
COc1ccccc1CNc1cc(C)nc2nc(-c3ccc(C)cc3)nn12 | inactive | –
Cc1cccc(-n2c(N)c(-c3nc4ccccc4n3C)c3nc4ccccc4nc32)c1 | – | -16.7% [at 30.8 µM] (inactive)
O=C(N/N=C/c1cc(Cl)cc([N+](=O)[O-])c1O)NC12CC3CC(CC(C3)C1)C2 | inactive | –
O=C(OCCN1C(=O)c2cccc3c(N4CCOCC4)ccc(c23)C1=O)c1ccccc1Cl | – | 1.86% [at 30.8 µM] (inactive)
O=C(N=c1ccn(-c2nc3ccccc3nc2NS(=O)(=O)c2ccccc2)cc1)c1ccccc1Cl | inactive | –
CCOC(=O)c1sc2nc3c(SCC(=O)O)cc(C(=O)c4cc(F)ccc4O)cn3c(=O)c2c1C | inactive | –
COc1ccc(O)c(C(=O)c2cc(SCC(=O)O)c3nc4sc5c(c4c(=O)n3c2)CCCC5)c1 | inactive | –
COc1ccc(CN(C)C(=O)CC(c2ccccc2)c2ccccc2)cc1 | inactive | –
COc1ccc(NC(=O)/C(C#N)=C\c2ccc(OCc3ccc(C(=O)O)cc3)c(OC)c2)cc1 | inactive | –
CCOc1ccccc1NC(=O)CSc1nccn1-c1cccc(C)c1 | inactive | –
CN1/C(=C/C=C(C#N)C#N)C(C)(C)c2ccccc21 | – | 214% [at 30.8 µM] (inactive)
COc1cc(/C=C(\C#N)c2nc3ccccc3o2)ccc1O | – | 3.99% [at 30.8 µM] (inactive)

SMILES | Potency | activity change, negative = inhibition
CCN(CC)C(=O)c1ccc(/C=C/c2c[nH]c3ccccc23)[n+](C)c1 | – | 70% [at 30.8 µM] (inactive)
Cc1ccc(N2C(=O)c3cccc4c(N)ccc(c34)C2=O)c2cccnc12 | inactive | –
N#C/C(=C\c1ccc(N2CCOCC2)o1)c1nc2ccccc2[nH]1 | inactive | –
O=C(O)c1cccc(-c2ccc(/C=c3/sc4nc5ccccc5n4c3=O)o2)c1 | inactive | –
COc1cc(C2CC(=O)Oc3cc(C)cc(C)c32)cc(OC)c1OC (stereo unspecified) | inactive | –
COC(=O)c1c(SC)nc2ccccc2c1OCc1ccc(C)cc1C | inactive | –
O=c1oc2cc(O)ccc2cc1-c1nc2c(s1)CCc1ccccc1-2 | inactive | –
COc1ccccc1C(=O)NNC(=O)CCCN1C(=O)/C(=C/c2cccs2)SC1=S | – | 10.7% [at 30.8 µM] (inactive)
Cc1ccc(-c2csc3ncnc(Nc4ccc(C(=O)O)cc4)c23)cc1 | inactive | –
CN(Cc1cccs1)c1nc(-c2cccnc2)nc2ccccc12 | – | -10.3% [at 30.8 µM] (inactive)
COc1ccc(N=Cc2sc(O)c3ccccc23)cc1 | – | 46.8% [at 30.8 µM] (inactive)
O=C(N/N=C/c1cccnc1)c1cc(-c2ccccc2OCc2ccccc2)n[nH]1 | inactive | –
CC(C)n1cc(/C=C/c2cc[n+](C)cc2)c2ccccc21 | inactive | –
Cc1ccc2[nH]cc(/C=C/c3cc[n+](C)cc3)c2c1 | inactive | –
Cc1cccc(-c2nc3nc(C)cc(NCc4ccccc4Cl)n3n2)c1 | inactive | –
CCOC(=O)N1CCc2c(sc3c2c(=O)n(-c2ccc(F)cc2)c(=O)n3CC(=O)c2ccc(Cl)cc2)C1 | inactive | –
CCOc1cc(/C=C2\CCCc3c2nc2ccccc2c3C(=O)O)ccc1OC | inactive | –
NC(=O)c1c(NC(=O)c2ccccc2)sc2c1CCN(Cc1ccccc1)C2 | inactive | –
CN(C)c1ccc(/C=C2\SC(=S)N(Nc3ncc(C(F)(F)F)cc3Cl)C2=O)cc1 | inactive | –

Molecular target: Rap guanine nucleotide exchange factor 3 (Homo sapiens) (UniProt O95398)
Experiment: Counterscreen qHTS for agonist of cAMP-regulated guanine nucleotide exchange factor 3 (EPAC1) (AID 1645889); also: nearly all actives have a fitted effect of over 40% in size; also: potency is read from the fitted curve at half-maximal effect
Conditions: EPAC1 Rap1B-BODIPY-GDP exchange, fluorescence; series mostly up to 154 µM
In short: as §1

SMILES | Potency | activation
Cc1[nH]c2ccccc2c1C(c1ccccc1)c1ccc(Cl)s1 (stereo unspecified) | inactive | –
COc1ccc2oc(C)c(C(=O)c3ccccc3)c2c1 | – | 7.36% [at 30.8 µM] (inactive)
COc1ccc(N=Cc2c(O)n(-c3cccc(C)n3)c(=O)c3ccccc23)c(OC)c1 | – | 19.8% [at 30.8 µM] (inactive)
O=C(Cn1c(=O)n(-c2ccccc2)c(=O)c2c3c(sc21)CCC3)c1ccc(Br)cc1 | inactive | –
CCN(CC)c1ccc2cc(-c3nc(-c4ccccc4)no3)c(=O)oc2c1 | 56.2 µM (active) | –
Cc1ccccc1-n1c(O)c(/C=C/C=Nc2ccccc2)c(=O)[nH]c1=O | 39.8 µM (active) | –
COc1ccccc1CNc1cc(C)nc2nc(-c3ccc(C)cc3)nn12 | inactive | –
O=C(OCCN1C(=O)c2cccc3c(N4CCOCC4)ccc(c23)C1=O)c1ccccc1Cl | 11.2 µM (active) | –
O=C(N=c1ccn(-c2nc3ccccc3nc2NS(=O)(=O)c2ccccc2)cc1)c1ccccc1Cl | 79.4 µM (active) | –
CCOC(=O)c1sc2nc3c(SCC(=O)O)cc(C(=O)c4cc(F)ccc4O)cn3c(=O)c2c1C | inactive | –
COc1ccc(O)c(C(=O)c2cc(SCC(=O)O)c3nc4sc5c(c4c(=O)n3c2)CCCC5)c1 | inactive | –
COc1ccc(CN(C)C(=O)CC(c2ccccc2)c2ccccc2)cc1 | inactive | –
COc1ccc(NC(=O)/C(C#N)=C\c2ccc(OCc3ccc(C(=O)O)cc3)c(OC)c2)cc1 | inactive | –
CCOc1ccccc1NC(=O)CSc1nccn1-c1cccc(C)c1 | inactive | –
CN1/C(=C/C=C(C#N)C#N)C(C)(C)c2ccccc21 | – | -347% [at 30.8 µM] (inactive)
COc1cc(/C=C(\C#N)c2nc3ccccc3o2)ccc1O | – | 23.5% [at 30.8 µM] (inactive)

SMILES | Potency | activation
CCN(CC)C(=O)c1ccc(/C=C/c2c[nH]c3ccccc23)[n+](C)c1 | 15.8 µM (active) | –
Cc1ccc(N2C(=O)c3cccc4c(N)ccc(c34)C2=O)c2cccnc12 | 10 µM (active) | –
N#C/C(=C\c1ccc(N2CCOCC2)o1)c1nc2ccccc2[nH]1 | 39.8 µM (active) | –
O=C(O)c1cccc(-c2ccc(/C=c3/sc4nc5ccccc5n4c3=O)o2)c1 | inactive | –
COc1cc(C2CC(=O)Oc3cc(C)cc(C)c32)cc(OC)c1OC (stereo unspecified) | inactive | –
COC(=O)c1c(SC)nc2ccccc2c1OCc1ccc(C)cc1C | inactive | –
O=c1oc2cc(O)ccc2cc1-c1nc2c(s1)CCc1ccccc1-2 | inactive | –
Cc1ccc(-c2csc3ncnc(Nc4ccc(C(=O)O)cc4)c23)cc1 | inactive | –
CN(Cc1cccs1)c1nc(-c2cccnc2)nc2ccccc12 | – | 51% [at 30.8 µM] (inactive)
COc1ccc(N=Cc2sc(O)c3ccccc23)cc1 | – | 29% [at 30.8 µM] (inactive)
O=C(N/N=C/c1cccnc1)c1cc(-c2ccccc2OCc2ccccc2)n[nH]1 | 25.1 µM (active) | –
CC(C)n1cc(/C=C/c2cc[n+](C)cc2)c2ccccc21 | 56.2 µM (active) | –
Cc1ccc2[nH]cc(/C=C/c3cc[n+](C)cc3)c2c1 | 56.2 µM (active) | –
CCOc1cc(/C=C2\CCCc3c2nc2ccccc2c3C(=O)O)ccc1OC | 100 µM (active) | –
NC(=O)c1c(NC(=O)c2ccccc2)sc2c1CCN(Cc1ccccc1)C2 | 39.8 µM (active) | –
CN(C)c1ccc(/C=C2\SC(=S)N(Nc3ncc(C(F)(F)F)cc3Cl)C2=O)cc1 | 17.8 µM (active) | –
